BAZ2B inh – inhibitors of human BAZ2B bromodomain; AlphaScreen BAZ2B-H3K14Ac peptide displacement; hit rate 4.4% among 360,000; Potency, µM (top dose mostly 114 µM), inactives show at the top dose activity change, negative = inhibition, usual class: inhibitors; also: potency is read from the fitted curve at half-maximal effect; % is scaled to controls: 0 for no effect and ±100 for the full control effect; nearly all actives have a fitted effect of over 60% in size
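BAZ2B 50 nM plus b-H3(5-23)K14Ac 50 nM, PBS pH 7.4/0.01% Tween-20, 30 min RT; compound added (max 110 uM), 30 min RT; streptavidin donor/Ni-chelate acceptor beads 10 ug/mL final, 20 min dark; AlphaScreen read.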
HP1b binding inh – blocks HP1-beta chromodomain binding to methylated histone tails; AlphaScreen HP1-beta / biotin-H3K9me3 peptide binding; hit rate 0.56% among 390,000; AID 540317; P83916; Potency, µM (highest dose often 114 µM), without a hit: at the top dose activity change, negative = inhibition, actives largely listed as inhibitors; also: potency is read from the fitted curve at half-maximal effect; nearly all actives have a fitted effect of over 70% in size
Target sequence (P83916 whole entry, looked up): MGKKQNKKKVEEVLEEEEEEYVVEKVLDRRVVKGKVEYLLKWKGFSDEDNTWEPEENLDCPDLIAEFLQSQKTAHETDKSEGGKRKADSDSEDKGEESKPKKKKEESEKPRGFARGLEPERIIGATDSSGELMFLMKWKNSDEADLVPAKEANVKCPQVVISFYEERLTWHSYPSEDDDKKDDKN
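HP1-beta protein (50 nM final) preincubated 30 min at room temperature with biotinylated H3(1-18)K9me3 peptide (50 nM) in PBS pH 7.4, 0.01% Tween-20, then compound added for 30 min. AlphaScreen streptavidin donor/nickel chelate acceptor beads (10 ug/mL final), 30 min dark, luminescence read.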
JMJD2A Tudor – blocks the human JMJD2A Tudor domain; AlphaScreen JMJD2A-Tudor / H3K4me3 peptide binding; Potency, µM (doses to about 114 µM), for inactives: top-dose activity change, negative = inhibition, actives largely listed as inhibitors; hit rate 4.4% among 390,000; also: potency is read from the fitted curve at half-maximal effect; % is scaled to controls: 0 for no effect and ±100 for the full control effect; nearly all actives have a fitted effect of over 50% in size
G9a inh – G9a (human) methyltransferase inhibition. G9a H3K9 monomethylation, AlphaScreen, 2 h. Potency, µM (top dose mostly 102 µM), for inactives: top-dose activity, negative = inhibition, actives largely listed as inhibitors. hit rate 8.8% among 350,000; also: potency is read from the fitted curve at half-maximal effect; % is scaled to controls: 0 for no effect and ±100 for the full control effect; nearly all actives have a fitted effect of over 75% in size
Target sequence (Q96KQ7 913-1193 limits assumed): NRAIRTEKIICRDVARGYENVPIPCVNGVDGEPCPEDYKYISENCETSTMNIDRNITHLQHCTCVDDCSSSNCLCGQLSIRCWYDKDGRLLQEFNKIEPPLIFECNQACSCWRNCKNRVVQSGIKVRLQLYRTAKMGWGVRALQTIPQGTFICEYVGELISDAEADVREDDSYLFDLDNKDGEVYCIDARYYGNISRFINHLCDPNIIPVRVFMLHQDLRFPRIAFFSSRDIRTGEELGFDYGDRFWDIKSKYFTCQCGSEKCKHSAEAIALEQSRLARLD
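Signal arises when biotinylated H3K9 peptide, once monomethylated, bridges streptavidin donor and antibody-captured acceptor beads. Enzyme at 20 nM was preincubated 15 min with test compounds; peptide 500 nM and SAM 20 uM then reacted for 2 h.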
Six1-Eya2 blk – Six1/Eya2 interaction inhibition; AlphaScreen GST-Six1/His-Eya2 binding, biochemical; stronger effect = lower value; activity change, % (no concentration beside the values); hit rate 0.56% among 360,000; AID 651725; in the data active = activity change below about -65%; inconclusive = mostly about -30% to -63%; also: % is scaled to controls: 0 for no effect and ±100 for the full control effect
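AlphaScreen luminescence read after one hour at 37 °C in darkness. Pin-transferred compounds met GST-Six1 and His-Eya2 protein (5X stock 250 nM/500 nM) plus glutathione donor and Ni-chelate acceptor beads (5X, 50 ug/mL).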
CtBP-E1A blk – inhibitors of CtBP/E1A interaction | hit rate 0.49% among 340,000 | AID 651724 | AlphaScreen GST-E1A/His-CtBP binding, 1536-well; stronger effect = lower value | activity change, % (concentration not given with the values); in the data active = activity change below about -65%; inconclusive = mostly about -30% to -63%; also: % is scaled to controls: 0 for no effect and ±100 for the full control effect
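AlphaScreen with 125 nM GST-E1A and 125 nM His-CtBP (5X stocks) in Tris pH 8.0, 300 mM NaCl, BSA, Tween 20, TCEP. Compounds preincubated 2 h at 37 deg C, then glutathione donor/nickel acceptor beads added for 1 h at 37 deg C in dark.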
* = called active by the depositor; ? = inconclusive; . = not tested or not shown; ! = a repeat was not active; [ ] = remark or other dose. The list is not random: actives were taken first. Their share in the collection is about 10%. Unless noted, calls follow the shape of the dose curve; as a rule, active = well fitted inhibition curve with a large enough effect; inconclusive = small, poorly fitted or top-dose-only effect; inactive = no such curve, though single readings can be large or run the other way.

SMILES	BAZ2B inh	HP1b binding inh	JMJD2A Tudor	G9a inh	Six1-Eya2 blk	CtBP-E1A blk
CC(C)c1ccc(CN2CCN(C(=O)CCl)CC2)cc1	-36.7%	39.0%	-1.6%	?	8.8	.
S=c1[nH]nc(-c2cc(-c3ccccc3)n[nH]2)n1/N=C/c1ccc(Cl)cc1	-20.5%	24.9%	-31.0%	?	3.6	10.7
CCC(CC)c1nnc(NC(=O)c2ccco2)s1	-18.6%	-18.6%	-10.6%	44.7µM*	-6.6	0.0
CCOC(=O)NC1(C(F)(F)F)NC(=O)N(c2ccc(C)c(C)c2)C1=O (stereo not drawn)	0.9%[57.1 µM]	14.2%	-19.6%	10.7%[59 µM]	.	.
Cc1cc(N=Nc2ccc(Cl)cc2)cc(CN2CCOCC2)c1O	10µM*	39.8µM*	15.8µM*	7.94µM*	?	?
Cc1ccc(S(=O)(=O)n2nc(-c3ccco3)nc2NCc2ccccc2Cl)cc1	-20.3%	-7.0%	-25.7%	?	.	.
N#CC1=C(N)OC2=C(C(=O)CCC2)C12CCN(C(=O)OCc1ccccc1)CC2	-34.1%	27.8%	-11.0%[57.1 µM]	50.1µM*	1.8	3.3
CC1CCN(CCOc2cccc(Br)c2)CC1	56.2µM*	?	7.94µM*	7.94µM*	-6.3	3.1
COC(=O)c1ccc(NC(=S)NCc2ccco2)cc1	?	10.4%	-20.5%	50.1µM*	-0.6	4.0
COC(=O)c1ccc(C2Nc3c(C)cc(C)cc3C3C=CCC32)cc1 (stereo not drawn)	79.4µM*	1.6%	?	4.47µM*	.	.
Cc1ccccc1C1=C/C(=C(\SS/C(C(=O)c2ccc(OCC(=O)O)c(Cl)c2Cl)=C2\C=C(c3ccccc3C)SS2)C(=O)c2ccc(OCC(=O)O)c(Cl)c2Cl)SS1	.	20µM*	28.2µM*	.	-4.1	7.2
CCOC(=O)c1[nH]c(C)c(/C(O)=C2\C(=O)C(=O)N(CCCN(C)C)C2c2ccncc2)c1C (stereo not drawn)	-2.4%	.	.	16.6%[59 µM]	.	.
Oc1ccc(O)cc1	.	.	.	5.97µM*	.	.
CCOC(=O)c1ccc(N2C(=O)c3n[nH]c(-c4ccco4)c3C2c2ccccc2OC)cc1 (stereo not drawn)	.	-18.5%	?	12.6µM*	.	.
O=C(NC1CCCCC1)C(c1cccnc1)N(C(=O)c1csnn1)c1ccccc1F (stereo not drawn)	0.6%	42.6%	10.2%	14.9%	-20.7	0.0
COc1cccc(OCCOc2ccc(/C=C3\C(=N)N4N=C(S(C)(=O)=O)SC4=NC3=O)cc2OC)c1	79.4µM*	-2.9%	56.2µM*	39.8µM*	-4.6	-10.3
CC(=O)N(C)C	.	.	.	27.2%[59 µM]	.	.
Cc1ccc(CN2CCN(/N=C/c3ccc(N(C)C)cc3)CC2)cc1	?	?	?	.	-11.7	-5.5
O=C(/C=C/c1ccco1)N(c1ccccn1)c1ccccn1	22.4µM*	31.6µM*	22.4µM*	12.6µM*	?	-11.9
Cc1ccc(-n2nc(C(=O)NN)c(C)c(C#N)c2=O)cc1Cl	-0.2%	30.6%	-23.3%	?	-11.4	-4.5
CN(C)S(=O)(=O)c1ccc(NCC2COc3ccccc3O2)c([N+](=O)[O-])c1 (stereo not drawn)	?	?	25.1µM*	?	-16.5	-22.9
COc1ccc(C)c2sc(NC(=O)c3ccc(S(=O)(=O)N(C)C)cc3)nc12	6.6%	31.5%[57 µM]	-0.6%	6.5%[59 µM]	.	.
CCCNC(=O)c1cnc2sc(N3CCCCCC3)nn2c1=O	-3.1%	43.8%	-9.0%	6.0%[59 µM]	.	.
CN1C(=O)Cc2cc(S(=O)(=O)NCc3ccccc3Cl)ccc21	-3.5%	15.2%	-10.6%	-3.7%[59 µM]	.	.
CCCNc1nc(C#N)nc(Nc2ccccc2)n1	.	.	-2.1%	.	.	.
SMILES	BAZ2B inh	HP1b binding inh	JMJD2A Tudor	G9a inh	Six1-Eya2 blk	CtBP-E1A blk
CN(Cc1ccco1)S(=O)(=O)c1ccc(CN2C(=O)c3cccnc3C2=O)s1	-35.8%[57.1 µM]	10.3%	31.6µM*	?	-9.1	-5.6
COc1cc(NC(=O)c2cc(OC)c(OC)c(OC)c2)ccc1NC(=O)c1cccs1	-13.9%	18.7%	-10.4%	21.9%	-14.4	6.0
CC(C)CCNC(=O)c1cc(-c2ccco2)nc2ccccc12	-5.6%	14.6%	-9.6%	30.9%[12.7 µM]	6.3	1.7
CCn1c(SCC(=O)N2CCN(c3ccccc3)CC2)nnc1-c1ccncc1	9.5%	.	.	1.78µM*	.	.
Oc1ccc(/C=C/c2nc(-c3ccccc3O)n(-c3ccccc3)n2)c(O)c1	31.6µM*	1.2%	?	?	.	.
Cc1cc(Br)ccc1NS(=O)(=O)c1c(C)[nH]c(=O)[nH]c1=O	-0.9%	25.2%	-11.5%	44.7µM*	8.7	10.7
COC(=O)c1ccc(OC(=O)CS(=O)c2ccccc2[N+](=O)[O-])cc1 (stereo not drawn)	-10.2%	32.5%	-3.1%	.	-9.9	6.5
COc1ccc(-n2nc(C(=O)Nc3ccc(C)cn3)c3c4ccccc4n(C)c3c2=O)cc1	.	-0.9%	-16.0%	10.0%[59 µM]	.	.
Cc1cc(C)c(-c2cc(NC(=O)COC(=O)c3ccc(C#N)cc3)n(-c3ccccc3)n2)cc1C	-32.5%	28.1%	-11.2%	31.6µM*	-8.9	-1.0
Cc1sc2ncnc(SCc3ccc(C(=O)O)cc3)c2c1C	-15.1%	48.9%	-7.5%	44.7µM*	-6.9	.
COC(=O)c1cc(C(=O)Nc2nnc(CC(C)(C)C)s2)cc([N+](=O)[O-])c1	-7.8%	?	-27.3%	44.7µM*	-4.3	1.3
COc1ccc(NC(=O)CN2CCN(CC(=O)Nc3ccccc3F)CC2)c(OC)c1	9.3%	41.8%	-10.8%	31.6µM*!	-2.3	-6.9
COc1cc(C(C[N+](=O)[O-])c2c(C)cc3ccccn23)ccc1O (stereo not drawn)	28.2µM*	?	?	31.6µM*	-11.3	-5.1
COc1ccc(C2Nc3ccccc3C(=O)N2O)cc1OC (stereo not drawn)	-23.5%	47.3%	?	10µM*	2.5	-22.3
Cn1nnnc1SCc1nnc(-c2ccc(Cl)cc2)o1	-14.6%	56.3%	3.5%	6.0%[59 µM]	5.3	-5.3
CCC(C)(C)c1nnc(NC(=O)C2CC(=O)N(CCc3ccc(F)cc3)C2)s1 (stereo not drawn)	1.5%	-9.3%	-9.2%	44.7µM*	-0.1	4.3
O=C(CSCC(=O)Nc1ccccc1)N/N=C/c1c(O)ccc2ccccc12	-2.3%	17.5%	-30.7%	1.58µM*	?	-71.9*
COc1cc(/C=C2\C(=O)N(c3ccc(NC(C)=O)cc3)N=C2c2ccccc2)ccc1O	35.5µM*	?	39.8µM*	44.7µM*	1.6	-0.7
CCSc1nnc(NC(=O)c2cc(=O)c3cc(C)ccc3o2)s1	-9.4%	32.9%	-13.5%	-1.3%[59 µM]	.	.
S=c1[nH]nc(COc2ccc(Cl)cc2Cl)n1-c1ccccc1	-30.3%	29.8%	-33.8%	10µM*	-3.1	-13.6
Oc1ccc(/C=N/n2c(-c3ccccc3)n[nH]c2=S)cc1	-3.1%	42.1%	20µM*	-1.0%[0.501 µM]	-4.0	1.6
COc1ccc(N2CCN(C(=O)CSc3nnc(NC(=O)C4CCC4)s3)CC2)cc1	-1.6%	19.3%	1.7%	-6.3%[0.501 µM]	1.5	-12.2
COC(=O)c1cc(-c2ccc(C)cc2)c2c(=O)n(C)c(=O)n(C)c2n1	2.0%	34.5%	-6.7%	9.6%[59 µM]	.	.
